A549 tox – kills or reduces viability of A549 cells in Nrf2 counter-screen | A549 ARE-Fluc cells, CellTiter-Fluor viability, 18-24 h | actives 0.16% (n = 390,000) | Potency, µM (top dose mostly 46 µM), actives largely listed as inhibitors
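A549 ARE-Fluc cells in 5% FBS OPTI-MEM, 5000 cells/well, rested 2 h then exposed to compounds in concentration-response for 18-24 h at 37 °C. Viability by CellTiter-Fluor fluorescence (Ex 405/Em 525) after 30 min; luciferase luminescence (BugLite, 15 min, RT) read afterwards.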
Nrf2 activator – Nrf2 pathway activation | AREc32 ARE-luciferase reporter (MCF7-derived line), luminescence, 24 h | Potency, µM (doses to about 46.1 µM), usual class: activators | actives 0.31% (n = 410,000); also: nearly all actives have a fitted effect of over 65% in size
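Reporter line AREc32 (ARE-Fluc), seeded overnight in OPTI-MEM with 5% FBS; compound pin-transferred, 24 hr at 37 deg C, 5% CO2; luminescent read-out.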
LDHA block – blocks human lactate dehydrogenase A | activity change, % (values are at about 110 or 230 µM) | actives 0.15% (n = 480,000) | purified LDHA, NADH/diaphorase-resazurin fluorescence; active compounds read low | P00338; in the data active = activity change below about -30%; inconclusive = mostly about -25% to -30%
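Remaining NADH was detected by diaphorase (0.133 mg/mL) converting 37 µM resazurin to fluorescent resorufin, read at 0 and 20 minutes. The preceding 5-minute room-temperature reaction used 2 nM LDHA, 0.2 mM sodium pyruvate and 0.06 mM NADH at pH 7.4.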
ERG-DNA inh – ERG Ets/DNA interaction inhibition | P11308 | fluorescence polarization, His-ERG Ets domain / labelled DNA | Potency, µM (top dose mostly 76.9 µM), actives largely listed as inhibitors | actives 0.028% (n = 370,000); active = well fitted inhibition curve with a large enough effect in the polarisation, with a control signal flat; inconclusive = small, poorly fitted or top-dose-only effect, or effect the other way, or a change in a side signal; inactive = no such curve, though single readings can be large or run the other way; the % refers to the polarisation;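 also: polarization taken with two DNA probes labelled with fluorescein and Texas red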
Target sequence (P11308 whole entry, looked up, the tested form may be a part): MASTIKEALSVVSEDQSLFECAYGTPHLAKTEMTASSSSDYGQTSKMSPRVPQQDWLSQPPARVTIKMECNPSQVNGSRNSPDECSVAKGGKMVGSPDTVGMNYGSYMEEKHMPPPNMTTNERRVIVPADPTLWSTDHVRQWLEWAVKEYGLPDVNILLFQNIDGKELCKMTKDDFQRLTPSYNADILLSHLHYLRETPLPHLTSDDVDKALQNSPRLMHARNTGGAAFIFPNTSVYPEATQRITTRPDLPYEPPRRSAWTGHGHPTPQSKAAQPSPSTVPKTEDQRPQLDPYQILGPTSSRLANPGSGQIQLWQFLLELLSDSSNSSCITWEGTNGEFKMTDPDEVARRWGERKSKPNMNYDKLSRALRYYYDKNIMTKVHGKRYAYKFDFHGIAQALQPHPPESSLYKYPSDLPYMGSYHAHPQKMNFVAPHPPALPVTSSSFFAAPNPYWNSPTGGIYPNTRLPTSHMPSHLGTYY
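His-tagged ERG Ets domain (1 uM in the protein solution; 300mM KCl, 50mM Tris-HCl, 1mM EDTA, 1mM DTT, pH 7.5) received compound, then a probe mix of 5 nM fluorescein-DNA and 100nM Texas-615-DNA. Fluorescence polarization was read for both dyes.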
ALOX12 inh – inhibitors of human 12S-lipoxygenase ALOX12 | P18054 | purified 12hLO, xylenol orange hydroperoxide absorbance | Potency, µM (series often up to 108 µM), usual class: inhibitors | actives 1.1% (n = 580,000)
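Hydroperoxide product was detected by ferrous iron/xylenol orange as the 573 to 405 nm absorbance ratio. Arachidonic acid at 40 uM (final) was turned over for 30 min at room temperature by 150 nM human 12hLO, pH 7.0 Hepes buffer, after 15 min compound preincubation.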
Nrf2 inh – blocks Nrf2 signaling | A549 ARE-Fluc reporter, luciferase luminescence, 18-24 h | Potency, µM (series often up to 46 µM), hits mostly inhibitors | actives 2.1% (n = 360,000); also: nearly all actives have a fitted effect of over 60% in size
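In this cell-based qHTS, ARE-driven firefly luciferase in A549 cells reports Nrf2 activity; the luminescent signal after BugLite lysis is the measured value, with a prior CellTiter-Fluor read for cell health.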
A number is an active result; i = inactive; ? = inconclusive; nt = no result given; ! = repeats disagree. Sampled rows, rich in hits. Any-hit rate of the full collection: about 2.7%. Unless noted, calls follow the shape of the dose curve; as a rule, active = well fitted curve in the direction sought with a large enough effect; inconclusive = small, poorly fitted or top-dose-only effect, or another doubt; inactive = no such curve, though single readings can be large; an effect the other way counts as inactive or inconclusive.

SMILES	A549 tox	Nrf2 activator	LDHA block	ERG-DNA inh	ALOX12 inh	Nrf2 inh
CCNc1sc(C(C)=O)c(N)c1C#N	nt	nt	-35	nt	3.2µM	nt
c1cncc(-c2cncnc2-n2ccnc2)c1	nt	nt	nt	nt	7.9µM	nt
O=C(CCn1nnc2ccccc21)OCC(=O)c1ccc(Cl)cc1	nt	nt	i	nt	i	nt
CC(C(=O)O)c1ccc(-c2ccccc2)c(F)c1 (configuration not stated)	i	i	i	i	i	i
COc1cccc(-c2cncnc2NCc2ccc(OC)cc2OC)c1	nt	nt	nt	nt	12.6µM	nt
COc1ccc(Cc2nc(-c3ccc(-n4cccc4)cc3)no2)cc1	i	i	i	i	i	?
Cc1cc(C2CCCN2Cc2nc(-c3ccccc3)oc2C)on1 (configuration not stated)	nt	nt	i	nt	?	nt
Cc1cccc(OCC(=O)N2CCN(C(=O)CCC3CCCC3)CC2)c1	i	i	i	i	i	i
O=C(CCCN1C(=O)/C(=C/c2ccccc2Cl)SC1=S)NNC(=O)c1ccccc1Cl	i	i	i	i	i	18µM
COc1ccc(-c2n(CC(=O)OC3CC(C)CCC3C(C)C)c3ccccc3[n+]2C)cc1 (configuration not stated)	?	i	i	?	i	21µM
O=C(Nc1ccc2c(c1)OCO2)c1cc2c(s1)-c1ccccc1OC2	nt	nt	i	nt	?	nt
CC(C)(C)NC(=O)NC(=O)CSc1nc(-c2ccco2)nc2ccccc12	nt	nt	i	nt	?	nt
CC1(C)CC(=O)C2=C(C1)N1CCc3cc4c(cc3C1=CC2c1ccc(F)cc1)OCCCO4 (configuration not stated)	nt	nt	i	nt	25.1µM	nt
CCc1nnsc1C(=O)N(C)Cc1ccc(F)cc1F	nt	nt	i	nt	i	nt
O=S(=O)(O)c1cccc2c(N=Nc3ccc(O)c4ncccc34)cccc12	11.6µM	i	i	i	nt	i
CCOc1ccccc1Oc1coc2cc(OC(=O)c3ccc4c(c3)OCO4)ccc2c1=O	nt	nt	-31	nt	?	nt
CCC(C)(C(=O)NC1CCCC1)N(C(=O)CNC(=O)c1ccccc1)c1ccc(C)cc1 (configuration not stated)	nt	nt	i	nt	i	nt
O=C1CSC(c2cn(-c3ccccc3)nc2-c2ccccc2)N1Cc1ccco1 (configuration not stated)	i	i	i	i	45µM	i
CC1(OC(=O)C2CCCC2)C(=O)C=C2C=C(c3ccsc3)N(C3CCCC3)C=C2C1=O (configuration not stated)	i	i	i	i	i	i
COc1ccc(S(=O)(=O)NCc2ccncc2)cc1NC(=O)c1ccc(Cl)cc1	i	i	i	i	i	4.6µM
COC(=O)C1=C(C)N(Cc2ccccc2)C(=S)NC1c1cccc(Br)c1 (configuration not stated)	nt	nt	nt	nt	39.8µM	nt
C[C@@H](NC(=O)c1cccnc1)c1onc(-c2ccc(F)cc2)c1C(=O)O	nt	nt	nt	nt	18µM	nt
Cc1oc(-c2cccs2)nc1CC(=O)Nc1cccc(C#N)c1	nt	nt	i	nt	?	nt
O=C(CSc1nc2ccc([N+](=O)[O-])cc2s1)NCC1CCCO1 (configuration not stated)	i	i	i	i	i	?
CCCNC(=O)c1ccc(-n2c(-c3ccccc3)cc3c2CCCCC3)cc1	i	12.6µM	i	i	i	i
SMILES	A549 tox	Nrf2 activator	LDHA block	ERG-DNA inh	ALOX12 inh	Nrf2 inh
CC(/C=N/NC(=O)CSc1nnc(SCc2ccccc2)s1)=C\c1ccco1	i	11µM	i	i	i	i
C=CCOc1c(Br)cc(CNc2ccc(NC(=O)CCC)cc2)cc1OCC	i	i	i	i	i	15µM
Cc1nn(-c2nc3c(c(=O)n(CC(N)=O)c(=O)n3C)n2Cc2ccccc2)c(C)c1C	nt	nt	-32.6	nt	i	nt
COc1cccc(CNC(C)c2ccccc2)c1 (configuration not stated)	nt	nt	i	nt	i	nt
COc1ccc(C(NC(=O)Cc2n[nH]c(=O)c3ccccc23)c2ccccc2)cc1 (configuration not stated)	nt	nt	i	nt	i	nt
O=C(NCC1CCCO1)c1cccc(NS(=O)(=O)c2ccccc2)c1 (configuration not stated)	i	i	i	i	i	i
CCOc1cc(/C=C(/C#N)c2ccccn2)ccc1OCC(F)(F)F	nt	nt	i	nt	?	nt
COc1ccc(-c2cc(C)nc(SCC(=O)c3cccc([N+](=O)[O-])c3)n2)cc1	i	i	i	i	i	20.6µM
Cc1ccc(Cn2cc(C(=O)NCCCc3[nH]nc(N)c3C#N)c(-c3ccc(C)cc3)n2)cc1	nt	nt	i	nt	i	nt
COc1cccc(C(=O)Nc2sc3c(c2C(N)=O)CCCC3)c1OC(F)F	nt	nt	i	nt	?	nt

Screens: PubChem, National Center for Advancing Translational Sciences (NCATS)
